# In PubChem BioAssay (Tox21):
# Where “and” joins values, the source holds several entries; their conditions need not be identical. Equal entries are not always repeated. Records with an inconclusive call do not appear. Entries that show only a call come without a potency. Calls of active or inactive are those of the source. Calls follow the shape of the dose curve; as a rule, active = well fitted inhibition curve with a large enough effect in the repeat runs; inconclusive = weak or mixed curves; inactive = no such curve, though single readings can be large or run the other way.
# Biological target: Cytochrome P450 1A2 (Homo sapiens) (UniProt P05177)
# Assay: Cytochrome P450 Family 1 Subfamily A Member 2 (CYP1A2) small molecule antagonists: luciferase reporter qHTS assay (AID 1671199); also: nearly all actives have a fitted effect of over 50% in size
# Settings: P450-Glo CYP1A2 enzyme, luciferin luminescence, 1 h; series mostly up to 53 µM
# Source text: National Center for Advancing Translational Sciences [NCATS]
# U.S. Environmental Protection Agency [EPA]
# National Institutes of Environmental Health Sciences [NIEHS]
# National Toxicology Program [NTP]
# U.S. Food and Drug Administration [FDA]
# Cytochrome P450 (CYP) enzymes are membrane-bound hemeproteins that play a key role in metabolism of drugs and xenobiotics. Evaluation of the effect of chemicals on CYP isozymes is useful to minimize the adverse drug reactions and toxicities in drug development process. Tox21 chemicals were tested for their effect on CYP enzyme activities by using P450-Glo (TM) screening systems (Promega Corporation, Madison, WI). These systems provide a luminescent method containing proluciferin substrates and are converted to luciferin products by CYP isozymes. The luciferin products formed are detected with a luciferin detection reagent, and the amount of light produced is proportional to CYP activity. P450-Glo (TM) CYP1A2 screening system (Catalog. No. V9770) was used to detect the compounds that interfere in CYP1A2 activity. The positive control compound used for CYP1A2 assay is furafylline (Sigma-Aldrich, St. Louis, MO).
# Tox21 Assay Protocol Summary:
# Two ul of enzyme-substrate mix was dispensed into medium binding white/solid 1536-well plates (Greiner Bio-One North America Inc., Monroe, NC) using a BioRaptr Flying Reagent Dispenser (FRD, Beckman Coulter, Brea, CA). Compounds dissolved in DMSO and positive control (furafyllline) were transferred to the assay plates at 23 nl using a Pintool station (Wako, San Diego, CA). The assay plates were incubated at room temperature for 10 min. Then 2 ul of NADPH regeneration solution was added to each well of the assay plates using an FRD and incubated at room temperature for 1 h. The reaction was stopped by adding 4 ul of detection reagent using an FRD and after 20 min incubation at room temperature the luminescence signal was measured using a ViewLux plate reader (Perkin Elmer, Shelton, CT). Data were expressed as relative luminescence units.
# Potency is read from the fitted curve at half-maximal effect.
# Chain of Cytochrome P450 1A2 (Homo sapiens) (P05177 whole entry, looked up): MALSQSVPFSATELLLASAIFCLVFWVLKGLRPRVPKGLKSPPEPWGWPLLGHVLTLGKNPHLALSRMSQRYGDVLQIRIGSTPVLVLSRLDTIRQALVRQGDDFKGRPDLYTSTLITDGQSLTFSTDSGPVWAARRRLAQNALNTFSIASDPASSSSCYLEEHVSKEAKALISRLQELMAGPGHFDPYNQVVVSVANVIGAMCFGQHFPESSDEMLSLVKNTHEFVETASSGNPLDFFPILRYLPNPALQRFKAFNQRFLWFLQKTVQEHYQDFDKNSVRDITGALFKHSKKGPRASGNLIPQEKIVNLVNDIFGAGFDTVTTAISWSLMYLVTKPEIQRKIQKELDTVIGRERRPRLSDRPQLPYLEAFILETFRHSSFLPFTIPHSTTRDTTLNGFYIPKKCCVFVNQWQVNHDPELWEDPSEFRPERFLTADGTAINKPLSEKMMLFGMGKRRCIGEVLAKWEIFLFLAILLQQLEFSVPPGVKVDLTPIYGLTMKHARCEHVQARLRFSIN
row,SMILES,Potency
1,C[C@@H]1CC(=O)NN=C1c1ccc(NN=C(C#N)C#N)cc1,inactive
2,CCCCCCCCC(CCCCCC)C(=O)O (stereo not given),inactive
3,Oc1cc2c(cc1O)[C@H]1c3ccc(O)c(O)c3OC[C@@]1(O)C2,36 µM (active)
4,CCC(=O)OC,inactive
5,COc1cc(C(=O)NC2CCN(C)CC2)ccc1Nc1ncc2c(n1)N(C1CCCC1)CC(F)(F)C(=O)N2C,inactive
6,c1ccc2c(c1)CCc1ccccc1N2,7.13 µM (active) and 5.49 µM (active)
7,COC(=O)[C@H]1[C@H]2C[C@@H]3c4[nH]c5cc(OC)ccc5c4CCN3C[C@H]2C[C@@H](OC(=O)/C=C/c2ccc(O)c(OC)c2)[C@@H]1OC,inactive
8,CN1CCCN=C1COC(=O)C(O)(c1ccccc1)C1CCCCC1 (stereo not given),inactive
9,CC(=O)Nc1cc(S(=O)(=O)O)cc2cc(S(=O)(=O)O)c(N=Nc3ccccc3)c(O)c12,31.7 µM (active)
10,Cc1ccc2c(Br)cc(Br)c(O)c2n1,36.3 µM (active)
11,Nc1nc2ccc([N+](=O)[O-])cc2s1,9.74 µM (active)
12,O=C1c2ccccc2C(=O)C1c1nc2ccccc2c(Br)c1O,10 µM (active)
13,c1cc(N(CC2CO2)CC2CO2)ccc1Cc1ccc(N(CC2CO2)CC2CO2)cc1 (stereo not given),inactive
14,CC(C)C[C@H](NC(=O)[C@H](CCc1ccccc1)NC(=O)CN1CCOCC1)C(=O)N[C@@H](Cc1ccccc1)C(=O)N[C@@H](CC(C)C)C(=O)[C@@]1(C)CO1,inactive
15,O=C(CCCN1CC=C(n2c(=O)[nH]c3ccccc32)CC1)c1ccc(F)cc1,inactive
16,Cc1ccc(CO)cc1,32.1 µM (active)
17,CC(=O)[C@H]1[C@H](C#N)C[C@H]2[C@@H]3CC=C4C[C@@H](O)CC[C@]4(C)[C@H]3CC[C@@]21C,inactive
18,Nc1ccc(N=Nc2ccccc2)c(N)c1,7.8 µM (active)
19,O=C(O)CCCCCCCCCCCBr,inactive
20,C=C1CCC2CC1C2(C)C (stereo not given),inactive

row,SMILES,Potency
1,CC(C)(C)CC(=O)OCC(=O)[C@@]1(O)CC[C@H]2[C@@H]3CCC4=CC(=O)C=C[C@]4(C)[C@H]3[C@@H](O)C[C@@]21C,inactive
2,O=C1c2ccccc2C(=O)c2c(O)c(O)cc(O)c21,35.6 µM (active)
3,C/C=C(/C(=C/C)c1ccc(O)cc1)c1ccc(O)cc1,inactive
4,Cc1cc(O)ccc1O,inactive
5,COc1ncnc(NS(=O)(=O)c2ccc(N)cc2)c1OC,inactive
6,CCCCCCCCCI,inactive
7,Nc1nnc(-c2ccc([N+](=O)[O-])o2)o1,39.9 µM (active)
8,CN(C(=O)CN(CCO)CC(=O)N(C)C(C)(C)Cc1ccccc1)C(C)(C)Cc1ccccc1,inactive
9,CCCCC(CC)COP(=O)(O)O (stereo not given),inactive
10,O=C=Nc1cccc(C(F)(F)F)c1,inactive
11,Cc1cc(C)c(N)cc1C,0.708 µM (active)
12,CCCCCC[C@@H](O)C/C=C\CCCCCCCC(=O)OCC(O)CO (stereo not given in full),inactive
13,CN(C)CCC=C1c2ccccc2C=Cc2ccccc21,inactive
14,CC[C@]1(O)C[C@H]2CN(CCc3c([nH]c4ccccc34)[C@@](C(=O)OC)(c3cc4c(cc3OC)N(C=O)[C@H]3[C@@](O)(C(=O)OC)[C@H](OC(C)=O)[C@]5(CC)C=CCN6CC[C@]43[C@@H]65)C2)C1,inactive
15,CC(=O)NC1(c2cccc(F)c2)CCN(CC[C@@]2(c3ccc(Cl)c(Cl)c3)CN(c3ccccc3)C(=O)CO2)CC1,inactive
16,CNC(=O)c1cnn(-c2nc(N)c3ncn([C@@H]4O[C@H](CO)[C@@H](O)[C@H]4O)c3n2)c1,inactive
17,CN1C(=O)c2ccccc2C1=O,24.5 µM (active)
18,CCCCCCNC(=O)n1cc(F)c(=O)[nH]c1=O,inactive
19,O=C(/C=C/c1ccc(O)c(O)c1)O[C@@H]1C[C@@](OC(=O)/C=C/c2ccc(O)c(O)c2)(C(=O)O)C[C@@H](O)[C@@H]1O,27.5 µM (active)
20,Clc1ccc(Nc2nnc(Cc3ccncc3)c3ccccc23)cc1,1.44 µM (active)
